The list is not random: actives were taken first. Their share in the collection is about 2.8%.
IP6K1 inh – Primary qHTS assay for small molecule inhibitors of Inositol hexaphosphate kinase 1 (IP6K1); activity change, % (series mostly up to about 58 µM); Inositol hexakisphosphate kinase 1 (Homo sapiens), Q92551; IP6K1 kinase, ADP-Glo luminescence, 2 h; hits give low values; actives 0.81% (n = 140,000); in the data active = activity change below about -25%
Target sequence (Q92551 whole entry, looked up): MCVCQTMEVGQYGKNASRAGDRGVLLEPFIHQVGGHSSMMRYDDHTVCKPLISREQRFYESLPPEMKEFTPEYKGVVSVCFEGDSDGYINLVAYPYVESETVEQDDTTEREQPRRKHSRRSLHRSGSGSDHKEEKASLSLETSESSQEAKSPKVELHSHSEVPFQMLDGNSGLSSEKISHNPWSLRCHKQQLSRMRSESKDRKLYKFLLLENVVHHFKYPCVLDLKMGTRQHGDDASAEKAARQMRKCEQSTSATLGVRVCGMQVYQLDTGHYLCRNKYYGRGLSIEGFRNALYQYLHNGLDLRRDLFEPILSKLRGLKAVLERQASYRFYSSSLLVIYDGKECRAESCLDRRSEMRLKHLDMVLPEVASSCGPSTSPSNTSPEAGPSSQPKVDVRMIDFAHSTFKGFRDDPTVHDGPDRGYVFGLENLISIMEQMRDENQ
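ADP-Glo luminescence measures ADP made by human IP6K1 during a 2 h RT reaction with ATP/IP6 (mix at 1.3 mM/130 uM); top library doses 57.5 and 19.1 uM final.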
KDM5B inh – Primary screen for KDM5B Histone Demethylases FDH-coupled qHTS. AID 1347165, 2019. Potency, µM (doses to about 57.7 µM), hits mostly inhibitors. actives 2.6% (n = 220,000). Lysine-specific demethylase 5B (Homo sapiens), Q9UGL1. KDM5B demethylase, FDH-coupled NADH fluorescence (FDH is formaldehyde dehydrogenase); note: nearly all actives have a fitted effect of over 70% in size
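KDM5BΔAP (200 nM final) in 50 mM HEPES pH 7.5, 0.01% Tween-20 was preincubated 10 min at RT with compound over a concentration range. Substrate mix (H3K4me3 12.5 µM, α-KG 25 µM, Fe²⁺, ascorbate, NAD⁺, FDH) was added, and NADH fluorescence change over 30 min gave dose-response curves.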
A number is an active result; – = inactive; ? = inconclusive; · = no result shown.

SMILES	IP6K1 inh	KDM5B inh
COc1ccnc(N2C[C@@H]3OCC(=O)N(CC4CC4)[C@@H]3C2)n1	–	?
COc1ccc2oc(-c3ccc(NC(=O)c4ccccc4OC)cc3)nc2c1	·	–
Cc1ccc(C(=O)N2CCc3nc4cc(-c5ccccc5)[nH]n4c(=O)c3C2)cn1	–	?
O=C(CN1CCN(C(=O)CCNS(=O)(=O)c2ccc(F)cc2)CC1)Nc1ccccc1Cl	·	–
COC(=O)[C@@H]1Cc2c([nH]c3ccccc23)[C@H]2C[C@@H](N3CCOCC3)C[C@@H](c3ccc(F)cc3)N21	–	13µM
CCC(C(=O)NCCn1ccn2nc(-c3ccc(OC)cc3)cc2c1=O)c1ccccc1 (stereo unspecified)	–	20µM
c1cncc(COc2cc3c(cn2)NCCN(Cc2ccsc2)C3)c1	–	35µM
Cc1ccc(S(=O)(=O)N(CC(=O)Nc2ccccc2C(=O)O)c2cccc(Cl)c2)cc1	·	–
CCCc1noc(-c2ccn3c(CNC(=O)c4ccccn4)nnc3c2)n1	–	?
c1ccc(CN2CCNc3cc(-c4cccnc4)ncc3C2)cc1	–	32µM
COc1cc2c(cc1OC)C(C[C@H]1CN(C(=O)Cc3ccccc3)CC[C@H]1CC(=O)O)=NCC2	–	–
CC(C)[C@@H]1CN(C(=O)c2nc3ccccc3[nH]c2=O)C[C@H]1NS(C)(=O)=O	–	?
CNC(=O)c1cc(C2CC2)nc2onc(C3CCN(C(=O)c4ccccc4Cl)C3)c12 (stereo unspecified)	–	·
O=C1COc2ccc(Nc3ccc(Cl)cc3)nc2CN1Cc1nc2ccccc2s1	–	35µM
O=C1c2cc(N3CCOCC3)nc(-c3cccc(CO)c3)c2CN1Cc1ccccc1	–	35.5µM
Cc1ccc(NC(=O)C2CC(=O)N(c3n[nH]c4cccc(F)c34)C2)nc1 (stereo unspecified)	–	–
CN(C)CCNC(=O)c1nc2nc(-c3ccccc3)c(-c3ccccc3O)cc2n1C	–	?
COc1ccccc1CN1CCNc2cnc(OCc3cccnc3)cc2C1	–	?
COc1ccc(-c2nc(C)nc3c2CN(C(=O)c2ccccc2)CC3)cc1	–	?
CN(C)C[C@@H]1CN(c2ncccn2)C[C@H]1NC(=O)c1ccncc1	–	25µM
C#CCNC(=O)c1cc(-c2cccc(F)c2)nc2c1cnn2C	–	·
c1ccc(OCc2noc(-c3ccc(NC4CCSC4)nc3)n2)cc1 (stereo unspecified)	–	28.2µM
Cc1ccc(CNC(=O)c2ccc3nccn3c2)o1	–	28µM
O=C(Nc1ccc(Oc2ccccc2)cc1)c1n[nH]c(=O)c2ccccc12	·	–
CC1CCCN(C(=O)COC(=O)COc2ccc(C#N)cc2)C1 (stereo unspecified)	·	–
SMILES	IP6K1 inh	KDM5B inh
COc1ccc(CN2CCNc3cnc(Nc4ccccc4)cc3C2)cc1	–	35µM
CCOCC(=O)N1CCC2(CC1)NCCc1c2[nH]c2ccc(OC)cc12	–	16µM
COCCN1CC(C)(C)CN(C(=O)c2ccc(OC)cc2)CC1=O	–	·
Cc1oc(-c2ccccc2)nc1CC(=O)Nc1cc(Cl)c(N)c(Cl)c1	·	–
COc1ccc(-c2nc(C)nc3c2CN(C(=O)c2ccccn2)CC3)cc1	–	15.8µM
COc1cccc(CCC(=O)N[C@@H]2CN(c3ncccn3)C[C@H]2CO)c1	–	?
CNC(=O)c1ccc2c(c1)NC(C)(CCCCc1ccccc1)CO2 (stereo unspecified)	–	32µM
Cn1nc(-c2cccc(F)c2)c(N2CCCCC2)c1NC(=O)NCc1ccccc1	–	·
Cc1cn2nc(C(=O)N3CCN(C4CCCCC4)CC3)cc2c(N(C)Cc2ccccc2)n1	–	?
CN(Cc1csc(-c2ccccc2)n1)C(=O)c1ccc2nccn2c1	–	?
CCc1cc2c(=O)c(Oc3ccc(F)cc3)c(C(F)(F)F)oc2cc1OC(C)=O	·	–
Cc1ccc(Oc2cc(C#N)c(C#N)cc2Oc2ccc(C)c(C)c2)cc1C	·	–
COc1ccc(OC)c(NC(=O)Cn2c(N3CCCCC3)nc(C)c(C)c2=O)c1	–	?
Cc1cccc(-c2nc3c4ccccc4nc(NCCc4ccccc4)n3n2)c1	–	–
O=C(Nc1nc(-c2cc3ccccc3oc2=O)cs1)c1ccccc1Cl	·	–
CCOc1ccc2oc(=O)cc(CN3CCN(C(=O)c4ccc(Cl)cc4)CC3)c2c1	–	?
CN(C)C(=O)c1ccnc(-c2nnc3ccc(NCCN4CCOCC4)nn23)c1	–	35.5µM
Cc1ccc(C(=O)N2CCN(c3nnc4c(Cl)cccn34)CC2)cc1	–	–
